“And” between values parts separate entries of the source, which are not always exact repeats. Identical values can stand only once. In all, about 300,000 compounds went through this assay and about 3,300 (1.1%) were called active. Another 6% or so got no clear call; they are omitted.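 Rule for the calls: active = more than half of the replicate wells show a fall in the fluorescence ratio signal beyond about 16% (limit read from the data, passing the limit was not always enough); inconclusive = exactly half of the replicate wells pass the set limit; inactive = fewer than half of replicates pass the limit.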 Only a selection was taken, and actives are over-represented in it overall.
test system: Ran GTPase (GTP-bound) - importin-beta complex; experiment: disruptors of Ran-importin-beta complex formation – biochemical, FRET, CFP-Ran, YFP-importin-beta, homogeneous, primary screen (AID 2216); conditions: cell-free CFP-Ran/YFP-importin-beta FRET ratio; active compounds read high; concentration not given here;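 note: 0% = DMSO wells and 100% = Ran loaded with GDP instead of GTP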

inhibition, active:
COc1ccc(C2C(C#N)=C(N)Oc3cc(N)ccc32)cc1OC (centres undefined) 70.8%, CCN1C(=O)/C(=C2/Sc3ccccc3N2CCCS(=O)(=O)O)SC1=S 43.1% and 55.8%, Cc1ccc(N2CCN(c3ccc(C)cc3)C2c2ccccn2)cc1 20.1%, COc1ccc(-n2cnc3cc(NCc4ccco4)ccc32)cc1 23%, Fc1ccc(CNc2nc3ccccc3n3nnnc23)cc1 28.7%, Cc1ccc2nc3c(cc(C(=O)NCCc4ccccc4)c(=N)n3CC3CCCO3)c(=O)n2c1 (centres undefined) 182%, CCCN1CC=C2C(C#N)=C(N)C(C#N)(C#N)C(c3cc(OC)ccc3OC)C2C1 (centres undefined) 36.6%, CC(=O)Nc1ccc(Nc2c3ccccc3nc3ccccc23)cc1 52.8%, COc1ccc(OC)c2sc(NC(=O)C3COc4ccccc4O3)nc12 (centres undefined) 18.3%, Nc1cccc2c1C(=O)N(Cc1nnc(-c3ccccc3Br)o1)C2=O 35.1%, CN(C)CCCn1c(N)c(C#N)c2nc(C#N)c(C#N)nc21 27.1%, Cc1cc(Nc2ccccc2)n(CCC#N)n1 64.2%, CCN(CC)c1nc(-c2ccccc2)cc(C(F)(F)F)c1C#N 25.9%, CC(=O)Nc1cc2ccc(OC(C)=O)cc2oc1=O 33.6%, Cn1c2ccccc2c(=O)c2c(O)cccc21 19.5%, CCOC(=O)C1(Cc2cccc(OC)c2)CCN(Cc2csc(C(C)=O)c2)CC1 33.4%, CCOC(=O)/C(C#N)=C/c1ccc(N2CCN(Cc3ccccc3)CC2)cc1 72.8%, CCOC(=O)c1cc2c(ccn2C)n1CC(=O)N1CCC(C)CC1 24.7%, Cc1cc(S(=O)(=O)c2cc3ccc(O)c(C)c3oc2=O)ccc1F 132%

inhibition, inactive:
CCOC(=O)c1ccc(NC(=O)c2c(NCc3ccccc3)[nH]c(=O)[nH]c2=O)cc1 -5.92%, CCCCn1c(N)c(N(CC)C(=O)c2ccc(N(C)S(=O)(=O)c3ccc(C)cc3)cc2)c(=O)[nH]c1=O -4.28%, Cc1ccccc1NC(=O)NNC(=O)OC(C)(C)C 3.65%, COc1cccc(/C=C/C(=O)OCC(=O)N2CCCc3ccccc32)c1 3.35%, O=C(NCc1ccncc1)c1ccc(NS(=O)(=O)c2cccc([N+](=O)[O-])c2)cc1 3.31%, O=C(Nc1nc2c(F)cc(F)cc2s1)C1COc2ccccc2O1 (centres undefined) -1.75%, CCN(CC)c1ccc2oc(=O)c(C)nc2c1 -87.9%, CCN1N=C(c2ccccc2)CCC1=O 2.2%, O=C(NCC1(N2CCCCC2)CCCCC1)c1ccc(NS(=O)(=O)c2ccc(F)cc2)cc1 -1.33%, O=C(CCNC(=O)c1ccc(Br)cc1)NCCCc1ccccc1 1.56%, COc1ccc(Cl)cc1NC(=O)CN(C)C(=O)c1cc2ccccc2cc1OC 1.71%, O=c1[nH]snc1-c1c(Cl)cccc1Cl 2.52%, CC(OC(=O)CNC(=O)c1ccc(Cl)c([N+](=O)[O-])c1)C(=O)NCc1ccco1 (centres undefined) 5.87%, O=C(CN1CCOCC1)Nc1c(-c2ccccc2)c2cc(Br)ccc2[nH]c1=O -3.33%, Cc1nc(Nc2ccc(S(=O)(=O)N3CCCC3)cc2)c2nnn(Cc3ccccc3)c2n1 5.61%, COc1ccc(CCNC(=O)Cn2c(=O)n(CC3CCCO3)c(=O)c3ccccc32)cc1OC (centres undefined) -2.65%, COC(=O)c1cc(OC)c(OC)cc1NC(=O)CSc1ccc(C)cc1 -0.733%, COc1ccc(CN2[C@@H](CC(=O)O)c3cc(F)ccc3S2(=O)=O)cc1 3.99%, O=C(Nc1ccc2nc3n(c(=O)c2c1)CCCCC3)c1ccccc1Cl -0.768%, CCOC(=O)c1cc2cc3ccccc3cc2oc1=O 3.3%, Cc1cccc(NC(=O)N2CCCCCC2)c1C 2.28%, CCCCn1c(N)c(N(CCOC)C(=O)c2sc3ccccc3c2Cl)c(=O)[nH]c1=O 7.27%, COc1cccc(NC(=O)CSc2nccn(-c3ccc4c(c3)OCCO4)c2=O)c1 -2.91%, CC(=O)Cc1nsc(NC(=O)c2ccc(Cl)cc2Cl)n1 1.86%, CCCCNC(=O)CCNC(=O)c1ccc(C(C)(C)C)cc1 3.77%, O=S(=O)(NCCCc1ccccc1)c1ccc(Br)cc1 -1.87%, CC(=O)c1ccc(S(=O)(=O)NC2CC(=O)N(c3ccc4c(c3)OCCO4)C2)cc1 (centres undefined) -0.763%, CCOCCCNC(=O)c1cc2c(=O)n3ccccc3nc2s1 -3.33%, Cc1ccc(-n2c(O)c(C=Nc3ccc(S(=O)(=O)Nc4ncccn4)cc3)c3ccccc3c2=O)cc1C -1.55%, CCOC(=O)C1(Cc2cccc(OC)c2)CCN(C(C)COC)CC1 (centres undefined) 7.78%, Cc1ccc(C(=O)NC(=S)NCCN2CCOCC2)cc1 -2.12%, COc1ccc2[nH]cc(/C=C(/C#N)S(=O)(=O)c3ccccc3)c2c1 -20.9%, Cc1cccn2c(=O)c3cc(C(=O)N4COCC4(C)C)n(C)c3nc12 -4.28%, O=C(c1ccc(NS(=O)(=O)c2ccc3[nH]c(=O)[nH]c3c2)cc1)N1CCCCC1 0.81%, COc1ccc(N2CCN(C(=O)/C(C#N)=C/c3ccccc3)CC2)cc1 -3.23%, N#C/C(=C\C1=C(N2CCOCC2)C(=C\c2ccccc2)/CC1)C(=O)Nc1ccccc1F -3.91%, O=C(COC(=O)c1ncc(Cl)c(Cl)c1Cl)NNC(=O)c1ccccc1 7.08%, Cc1cc(C)c2nc(N3CCCC3)c(C#N)cc2c1 2.23%, COc1ccc(CNC(=O)C2(CC3CC(c4ccccc4)=NO3)CCN(C(=O)c3cccc(O)c3)CC2)cc1 (centres undefined) 5.15%, CCCN(CCC)CCNC(=O)c1cc2c(C)nc3ccccc3c2o1 0.401%, O=[N+]([O-])c1ncc(Br)cc1Nc1ccccc1 6.49%, N#Cc1c(C(F)(F)F)cc(-c2ccc(Cl)cc2)nc1SCC(=O)O -1.29%, CCN(CC)CCN1C(=O)C(=O)/C(=C(/O)c2ccccc2)C1c1ccccc1F (centres undefined) -0.379%, O=C(NCCCN1CCCC1=O)c1ccc(S(=O)(=O)Nc2ccccc2)cc1 -2.45%, CC1(C)CC(=O)C=C(Nc2ccccc2)C1 11.7%, CCn1c2ccccc2c2cc(NC(=O)C/C(C)=N/NC(=O)c3ccccc3N)ccc21 -6.36%, COc1ccc(C(=O)C[n+]2ccc(C)cc2)cc1 6.13%, CCN(CC(=O)Nc1c(F)cccc1F)C(=O)CN1c2cccc3cccc(c23)S1(=O)=O -0.907%, Cc1cc(C)c2nc(-c3ccco3)cc(C(=O)O)c2c1 -1.33%, Cc1ccc(S(=O)(=O)CCC(=O)OCC(=O)N(C)C2CCS(=O)(=O)C2)cc1 (centres undefined) -1.57%, CCC(CC)c1nnc(NC(=O)C2=COCCO2)s1 -0.607%, O=C(NCCS(=O)(=O)NCc1ccc(Cl)cc1)c1ccccc1 5.39%, CS(=O)(=O)N(CC(=O)N1CCc2ccccc2C1)c1ccc(Br)cc1 0.322%, O=C(CSc1ccc(-c2ccc(-n3cccn3)cc2)nn1)Nc1ccc([N+](=O)[O-])cc1 -0.399%, CC(=O)Nc1ccc(/C=C/C(=O)c2ccccc2)cc1 -0.329%, Cc1ccc(CCNC(=O)c2ccc3nc4ccccc4c(=O)n3c2)cc1 8.55%, Cc1cc(-c2nnc(SCC(=O)Nc3ccc(S(N)(=O)=O)cc3)n2N)n[nH]1 0.809%, Cc1cc(NC(=O)CCS(=O)(=O)c2ccc(F)cc2)no1 -2.56%, Cc1ccc(-c2csc(NCCc3nc4cc(Cl)c(Cl)cc4n3CCOCCO)n2)cc1 3.23%, Cc1ccnc(NC(=O)c2ccco2)n1 -1.58%, N#Cc1c(C(F)(F)F)cc(-c2ccccc2)nc1SCC(=O)N1CCOCC1 3.19%, O=C(c1ccc(F)cc1)N1CCC(C(=O)N2CCN(S(=O)(=O)c3ccccc3Br)CC2)CC1 4.17%, C/C(=N/OC(=O)c1c(-c2c(F)cccc2Cl)noc1C)c1cnccn1 -0.76%, Cc1cc2nc3c(=O)n(Cc4ccccc4)c(=O)[nH]c3nc2cc1N -261%, CCOC(=O)c1cccc(NC(=O)c2ccc(F)cc2F)c1 -2.82%, CCCCc1nc2cc(C(=O)N3CCCCC3CCO)ccc2o1 (centres undefined) 2.55%, [O-][n+]1ccc(OCc2ccccc2)cc1 -2.54%, Cn1c(SCC(=O)c2ccccc2)ncc(C(=O)Nc2ccc(F)cc2)c1=O 0.558%, COc1ccc(CNC(=O)COC(=O)CCS(=O)(=O)c2ccc(C)cc2)cc1OC 2.29%, CN1CCN(c2ccc(NC(=O)c3ccc4c(c3)[nH]c(=O)n4Cc3ccc(F)cc3)cc2)CC1 0.81%, CC(=O)N1CCc2cc(S(=O)(=O)NC3CCCCC3)ccc21 2.08%, CCN1C(=O)[C@H]2[C@@H](c3ccc(-c4ccc(F)cc4)cc3)N[C@@](Cc3ccccc3)(C(=O)OC)[C@H]2C1=O -2.12%, COc1ccc(CCNC(=O)c2ccccc2OCc2ccccc2)cc1 2.59%, N=c1oc2ccccc2cc1C(=O)N/N=C/c1ccccc1 3.47%, O=C(O)c1ccccc1CSc1nc2ccccc2s1 -3.5%
